Test [1] in a line: BSK_CASM3C_SRB: Viability Assessment in the BioMAP Diversity Plus: CASM3C Assay (AID 2283050).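 Further: cells exposed to compound for 24 h.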 The note with it: primary human coronary artery smooth muscle cells.
Read-out in test [2]: Thrombomodulin, THBD (gene 7056)
The test is described as follows: BSK_CASM3C_Thrombomodulin: BioMAP Diversity Plus: CASM3C Assay for Thrombomodulin Biomarker Activity (AID 2283051).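 Further: thrombomodulin protein level measured by ELISA 24 h after dosing.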 The note with it: primary human coronary artery smooth muscle cells; actives raise or lower the signal.

Read-out in test [3]: Tissue Factor, F3 (gene 2152)
Kind of test: BSK_CASM3C_TissueFactor: BioMAP Diversity Plus: CASM3C Assay for Tissue Factor Biomarker Activity (AID 2283052).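 Further: cell surface tissue factor protein level read by ELISA.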 Particulars: primary human coronary artery smooth muscle cells; actives raise or lower the signal.

Read-out in test [4]: Interferon-gamma inducible Protein 10 (IP10), CXCL10 (gene 3627)
Kind of test: BSK_hDFCGF_IP10: BioMAP Diversity Plus: hDFCGF Assay for Interferon-gamma inducible Protein 10 (IP10) Biomarker Activity (AID 2283053). Particulars: primary human foreskin fibroblasts; actives raise or lower the signal. A digest of the protocol:
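Primary human foreskin fibroblasts exposed to chemicals for 24 h. IP-10 measured by ELISA; changes fitted bidirectionally against DMSO baseline.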

Read-out in test [5]: Urokinase-type plasminogen activator receptor (uPAR), PLAUR (gene 5329)
The test is described as follows: BSK_CASM3C_uPAR: BioMAP Diversity Plus: CASM3C Assay for Urokinase-type plasminogen activator receptor (uPAR) Biomarker Activity (AID 2283054).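 Further: cell-surface uPAR protein level quantified by ELISA.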 Particulars: primary human coronary artery smooth muscle cells; actives raise or lower the signal.

Read-out in test [6]: Vascular cell adhesion molecule 1 (VCAM1), VCAM1 (gene 7412)
Kind of test: BSK_CASM3C_VCAM1: BioMAP Diversity Plus: CASM3C Assay for Vascular cell adhesion molecule 1 (VCAM1) Biomarker Activity (AID 2283055).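 Further: VCAM-1 protein level quantified by ELISA on the cells.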 The note with it: primary human coronary artery smooth muscle cells; actives raise or lower the signal.

Read-out in test [7]: Collagen III, COL3A1 (gene 1281)
The test is described as follows: BSK_hDFCGF_CollagenIII: BioMAP Diversity Plus: hDFCGF Assay for Collagen III Biomarker Activity (AID 2283056). The note with it: primary human foreskin fibroblasts; actives raise or lower the signal. A digest of the protocol: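 ELISA readout of Collagen III in human dermal (foreskin) fibroblasts, taken 24 h post-treatment. Gain or loss relative to DMSO vehicle fitted in both directions.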

Read-out in test [8]: Epidermal growth factor receptor (EGFR), EGFR (gene 1956)
Kind of test: BSK_hDFCGF_EGFR: BioMAP Diversity Plus: hDFCGF Assay for Epidermal growth factor receptor (EGFR) Biomarker Activity (AID 2283057). Particulars: primary human foreskin fibroblasts; actives raise or lower the signal. A digest of the protocol: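 Primary human foreskin fibroblasts (hDFCGF system), sampled 24 h after dosing; EGFR quantified by ELISA. Bidirectional fit relative to DMSO baseline; SRB total-protein staining in parallel cultures for cytotoxicity.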

Read-out in test [9]: Interleukin-8 (IL8), CXCL8 (gene 3576)
Kind of test: BSK_hDFCGF_IL8: BioMAP Diversity Plus: hDFCGF Assay for Interleukin-8 (IL8) Biomarker Activity (AID 2283058). The note with it: primary human foreskin fibroblasts; actives raise or lower the signal. A digest of the protocol:
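IL-8 levels read by ELISA at 24 hours after dosing human skin fibroblast cultures. Parallel SRB staining assessed overt cytotoxicity, and gain or loss of signal was fitted against DMSO control.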

The nature of test [10]: BSK_hDFCGF_Proliferation: Cell Proliferation Assessment in the BioMAP Diversity Plus: hDFCGF Assay (AID 2283059).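 Further: curves fitted for both rise and fall of signal versus DMSO baseline.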 The note with it: primary human foreskin fibroblasts. A digest of the protocol:
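Sub-confluent human foreskin fibroblast cultures receive test chemical […]. Relative cell number is quantified by sulforhodamine B staining (0.1%, after 10% TCA fixation) at 560 nm, with bidirectional fitting referenced to DMSO.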

Read-out in test [11]: Macrophage colony-stimulating factor (MCSF), CSF1 (gene 1435)
The test is described as follows: BSK_hDFCGF_MCSF: BioMAP Diversity Plus: hDFCGF Assay for Macrophage colony-stimulating factor (MCSF) Biomarker Activity (AID 2283060). The note with it: primary human foreskin fibroblasts; actives raise or lower the signal. A digest of the protocol:
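M-CSF levels read by ELISA at 24 h post-dosing in human skin fibroblasts. Parallel cultures stained with SRB assessed cytotoxicity at the same time point; response fitted in both directions against the DMSO baseline.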

A short description of test [12]: BSK_hDFCGF_SRB: Viability Assessment in the BioMAP Diversity Plus: hDFCGF Assay (AID 2283061).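 Further: cells exposed to compound for 24 h before the read.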 Particulars: primary human foreskin fibroblasts. A digest of the protocol: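 Viability was read as total protein: after 10% TCA fixation, wells were stained with 0.1% sulforhodamine B and read at 560 nm. Primary human foreskin fibroblasts were dosed for 24 h, with bidirectional fitting versus DMSO.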

Read-out in test [13]: TIMP metallopeptidase inhibitor 1 (TIMP1), TIMP1 (gene 7076)
Kind of test: BSK_hDFCGF_TIMP1: BioMAP Diversity Plus: hDFCGF Assay for TIMP metallopeptidase inhibitor 1 (TIMP1) Biomarker Activity (AID 2283062). The note with it: primary human foreskin fibroblasts; actives raise or lower the signal. A digest of the protocol: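 TIMP-1 measured by ELISA 24 h after chemical dosing of primary human skin fibroblasts, with gain or loss fitted relative to DMSO. Parallel SRB staining (560 nm) monitored overt cytotoxicity.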

Read-out in test [14]: Matrix Metallopeptidase 1 (MMP1), MMP1 (gene 4312)
The test is described as follows: BSK_hDFCGF_MMP1: BioMAP Diversity Plus: hDFCGF Assay for Matrix Metallopeptidase 1 (MMP1) Biomarker Activity (AID 2283064). Particulars: primary human foreskin fibroblasts; actives raise or lower the signal. A digest of the protocol: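 hDFCGF primary fibroblasts (human foreskin); chemical added; 24 h; MMP1 by ELISA; bidirectional fit vs DMSO.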

Read-out in test [15]: Vascular cell adhesion molecule 1 (VCAM1), VCAM1 (gene 7412)
The test is described as follows: BSK_hDFCGF_VCAM1: BioMAP Diversity Plus: hDFCGF Assay for Vascular cell adhesion molecule 1 (VCAM1) Biomarker Activity (AID 2283065).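 On AC50: VCAM-1 protein level quantified by ELISA after 24 h chemical exposure.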 Particulars: primary human foreskin fibroblasts; actives raise or lower the signal. A digest of the protocol: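 ELISA readout of VCAM-1 on human dermal fibroblast primary cultures, 24 h after chemical exposure. Gain or loss of signal fitted in both directions against DMSO baseline.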

Read-out in test [16]: Plasminogen activator inhibitor-1 (PAI1), SERPINE1 (gene 5054)
The test is described as follows: BSK_hDFCGF_PAI1: BioMAP Diversity Plus: hDFCGF Assay for Plasminogen activator inhibitor-1 (PAI1) Biomarker Activity (AID 2283066). Particulars: primary human foreskin fibroblasts; actives raise or lower the signal. A digest of the protocol: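 Human foreskin fibroblast primary cells, 24 h chemical exposure; PAI-1 measured by ELISA. Bidirectional fitting relative to DMSO; parallel cultures stained with SRB for total protein to flag overt cytotoxicity.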

Read-out in test [17]: Intercellular Adhesion Molecule 1 (ICAM1), ICAM1 (gene 3383)
Kind of test: BSK_KF3CT_ICAM1: BioMAP Diversity Plus: KF3CT Assay for Intercellular Adhesion Molecule 1 (ICAM1) Biomarker Activity (AID 2283067). Particulars: primary human keratinocytes with fibroblasts; actives raise or lower the signal. A digest of the protocol:
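Cell-surface ICAM-1 was measured by ELISA 24 h after dosing primary human skin keratinocytes co-cultured with fibroblasts. Parallel SRB staining tracked overt cytotoxicity. Gain or loss of signal was fitted relative to DMSO.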

Read-out in test [18]: Interferon-gamma inducible Protein 10 (IP10), CXCL10 (gene 3627)
Kind of test: BSK_KF3CT_IP10: BioMAP Diversity Plus: KF3CT Assay for Interferon-gamma inducible Protein 10 (IP10) Biomarker Activity (AID 2283068). Particulars: primary human keratinocytes with fibroblasts; actives raise or lower the signal. A digest of the protocol: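 ELISA read-out of IP-10 after 24 h chemical dosing of human skin primary co-culture (keratinocytes, foreskin fibroblasts). Gain or loss of signal relative to DMSO, bidirectional curve fit.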

Test [19] is described as follows: BSK_KF3CT_SRB: Viability Assessment in the BioMAP Diversity Plus: KF3CT Assay (AID 2283069).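 Further: total protein by sulforhodamine B staining as a cytotoxicity measure; read 24 h after compound addition.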 The note with it: primary human keratinocytes with fibroblasts. A digest of the protocol:
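Keratinocytes co-cultured with foreskin fibroblasts (human primary); chemical added, 24 h; fix 10% TCA, stain 0.1% SRB, A560. Bidirectional fit vs DMSO.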

Read-out in test [20]: Monokine induced gamma interferon (MIG), CXCL9 (gene 4283)
Kind of test: BSK_hDFCGF_MIG: BioMAP Diversity Plus: hDFCGF Assay for Monokine induced gamma interferon (MIG) Biomarker Activity (AID 2283063). Particulars: primary human foreskin fibroblasts; actives raise or lower the signal. A digest of the protocol: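 Human primary foreskin fibroblasts in the hDFCGF system, exposed to test chemical for 24 h; MIG measured by ELISA. Bidirectional curve fitting against DMSO negative control as activity baseline.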

Results on six compounds are retold here after PubChem BioAssay (EPA / NIEHS).

Activity calls are given as the source filed them. How the source made its calls: active means hit-call score of the fitted dose curve at least 0.9, where 1 is the maximum; inactive means score below 0.9.

As to `CCOC(=O)C1=NOC(c2ccccc2)(c2ccccc2)C1`, the result in [1], in [2], in test [3], in test [4], in test [5] and in [7] was inactive. Besides, the result in [8], in test [9], in [10], in test [11], in [12] and in test [13] was inactive. For the same compound, the outcome in [14], in [15], in test [16], in [17], in test [18] and in [19] was inactive. In addition, the AC50 in test [6] was 20 µM (active).

For the compound `CC1(C)CC(O)CC(C)(C)N1[O]`, the outcome in [1], in test [2], in test [3], in [4], in [5] and in test [6] was inactive. Besides, the result in test [7], in test [8], in test [9], in test [10], in test [11] and in [12] was inactive. The outcome in [13], in test [20], in test [14], in [15], in test [16] and in test [18] was inactive. In addition, the result in test [19] was inactive.

For `CCCC(C)C(=O)OCC` (centres undefined), the outcome in [1], in test [2], in [3], in test [4], in test [5] and in test [6] was inactive. The outcome in [7], in [8], in [9], in test [10], in test [11] and in test [12] was inactive. In addition, the result in test [13], in test [20], in [14], in test [15], in [16] and in test [18] was inactive. Besides, the result in [19] was inactive.

Regarding `CCCCCCC=O`, the result in [1], in test [2], in [3], in [4], in test [5] and in test [6] was inactive. For the same compound, the outcome in [7], in test [8], in [10], in test [11], in test [12] and in test [13] was inactive. Besides, the outcome in test [20], in [14], in [15], in test [16], in test [17] and in test [18] was inactive. For the same compound, the outcome in test [19] was inactive.

In the case of `C=CCCCCCCCCC=O`, the outcome in test [1], in [2], in [3], in test [4], in [5] and in test [6] was inactive. The outcome in [7], in test [8], in test [9], in test [10], in [11] and in [12] was inactive. For the same compound, the result in test [13], in [14], in [15], in test [16], in test [18] and in test [19] was inactive.

On to `Oc1c(Cl)cc(Cl)c(Cl)c1Cl`, for which the outcome in [1], in [2], in test [3], in test [5], in test [8] and in [9] was inactive. The result in test [11], in test [20], in test [14] and in test [19] was inactive. Besides, the AC50 in test [4] was 31.1 µM (active); in test [6], 3.97 µM (active); in [7] it was 10.4 µM (active); in [10], 27.7 µM (active); in test [12] it was 28.7 µM (active); in test [13] it was 32.1 µM (active). The AC50 in test [15] was 23.3 µM (active); in test [16], 24.6 µM (active); in test [17] it was 20 µM (active); in [18], 20 µM (active).

By AC50 is commonly meant the concentration giving half of the maximal activity seen.
